Laboratory results as given in PubChem BioAssay (NCATS).
Records with an inconclusive call do not appear. Activity calls are given as the source filed them. Calls follow the shape of the dose curve; as a rule, active = well fitted curve in the direction sought with a large enough effect; inconclusive = small, poorly fitted or top-dose-only effect, or another doubt; inactive = no such curve, though single readings can be large; an effect the other way counts as inactive or inconclusive.

Key:
[1] = qHTS of pediatric cancer cell lines to identify multiple opportunities for drug repurposing: Primary screen for NB1643 cells (AID 1347099); also: nearly all actives have a fitted effect of over 50% in size; also: potency is read from the fitted curve at half-maximal effect
Method in brief: (§1)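 Luminescence from CellTiter-Glo served as readout of metabolically active cells after 48 h compound exposure. Titrations: MIPE 11-point, from 0.78 nM; NPC 8-point, from 0.59 nM (final). Concentration-response curves came straight from the primary screen.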

[2] = qHTS of pediatric cancer cell lines to identify multiple opportunities for drug repurposing: Primary screen for LAN-5 cells (AID 1347100); also: potency is read from the fitted curve at half-maximal effect
Method in brief: (§2)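 Cells (500-1,000/well) rested 5 h, then received compounds for 48 h; metabolically active cells were measured by CellTiter-Glo luminescence. Final concentrations spanned up to 46 µM (MIPE, 11-point) or 0.59 nM-46 µM (NPC, 8-point) in primary screens, 11-point in follow-ups.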

[3] = qHTS of pediatric cancer cell lines to identify multiple opportunities for drug repurposing: Primary screen for BT-12 cells (AID 1347101); also: nearly all actives have a fitted effect of over 25% in size; also: potency is read from the fitted curve at half-maximal effect
Method in brief: as §2

[4] = qHTS of pediatric cancer cell lines to identify multiple opportunities for drug repurposing: Primary screen for Rh18 cells (AID 1347102); also: nearly all actives have a fitted effect of over 65% in size; also: potency is read from the fitted curve at half-maximal effect
Method in brief: as §2

[5] = qHTS of pediatric cancer cell lines to identify multiple opportunities for drug repurposing: Primary screen for OHS-50 cells (AID 1347103); also: nearly all actives have a fitted effect of over 40% in size; also: potency is read from the fitted curve at half-maximal effect
Method in brief: as §2

[6] = qHTS of pediatric cancer cell lines to identify multiple opportunities for drug repurposing: Primary screen for RD cells (AID 1347104); also: nearly all actives have a fitted effect of over 55% in size; also: potency is read from the fitted curve at half-maximal effect
Method in brief: as §1

[7] = qHTS of pediatric cancer cell lines to identify multiple opportunities for drug repurposing: Primary screen for MG 63 (6-TG R) cells (AID 1347105); also: nearly all actives have a fitted effect of over 50% in size; also: potency is read from the fitted curve at half-maximal effect
Method in brief: as §1

[8] = qHTS of pediatric cancer cell lines to identify multiple opportunities for drug repurposing: Primary screen for control Hh wild type fibroblast cells (AID 1347106);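 also: series mostly up to about 46 µM; a drop in luminescence marks cytotoxicity and a rise apparent proliferation; nearly all actives have a fitted effect of over 55% in size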
Method in brief: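 Viability after 48 h compound treatment at 37C, 500-1,000 cells/well, read as ATP luminescence with CellTiter-Glo. Primary screens used 11-point (MIPE, 0.78 nM-46 µM) or 8-point (NPC, 0.59 nM-46 µM) final concentrations; follow-up screens used 11-point dilutions.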

[9] = qHTS of pediatric cancer cell lines to identify multiple opportunities for drug repurposing: Primary screen for Rh41 cells (AID 1347108); also: nearly all actives have a fitted effect of over 70% in size; also: potency is read from the fitted curve at half-maximal effect
Method in brief: as §1

[10] = qHTS of pediatric cancer cell lines to identify multiple opportunities for drug repurposing: Primary screen for Rh30 cells (AID 1347107); also: nearly all actives have a fitted effect of over 75% in size; also: potency is read from the fitted curve at half-maximal effect
Method in brief: as §2

[11] = qHTS of pediatric cancer cell lines to identify multiple opportunities for drug repurposing: Confirmatory screen for NB1643 cells (AID 1347109); also: nearly all actives have a fitted effect of over 45% in size; also: potency is read from the fitted curve at half-maximal effect
Method in brief: as §2

[12] = qHTS of pediatric cancer cell lines to identify multiple opportunities for drug repurposing: Confirmatory screen for A673 cells (AID 1347110);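 also: cells exposed to compound for 48 h before the viability read; nearly all actives have a fitted effect of over 65% in size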
Method in brief: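 Cells plated at 500-1,000/well were treated five hours later with multi-point dilutions up to 46 µM final. After two days, CellTiter-Glo was added and luminescence read.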

[13] = qHTS of pediatric cancer cell lines to identify multiple opportunities for drug repurposing: Confirmatory screen for SK-N-MC cells (AID 1347111);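 also: cells exposed to compound for 48 h before the readout; nearly all actives have a fitted effect of over 70% in size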; also: potency is read from the fitted curve at half-maximal effect
Method in brief: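 Seed 500-1,000 cells/well; rest 5 h at 37 degrees C. Pin-transfer compounds, 11-point titration. Incubate 48 h. Add CellTiter-Glo, 15 min RT, read luminescence.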

[14] = qHTS of pediatric cancer cell lines to identify multiple opportunities for drug repurposing: Confirmatory screen for BT-12 cells (AID 1347112); also: nearly all actives have a fitted effect of over 55% in size
Method in brief: as §2

[15] = qHTS of pediatric cancer cell lines to identify multiple opportunities for drug repurposing: Confirmatory screen for LAN-5 cells (AID 1347113); also: nearly all actives have a fitted effect of over 65% in size
Method in brief: as §2

[16] = qHTS of pediatric cancer cell lines to identify multiple opportunities for drug repurposing: Confirmatory screen for DAOY cells (AID 1347114); also: nearly all actives have a fitted effect of over 65% in size
Method in brief: (§3)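 Viability measured as metabolically active cells via CellTiter-Glo luminescence following 48 hours of compound exposure, 11-point dilutions in confirmatory testing. 500-1,000 cells/well plated 5 hours before dosing; controls were DMSO and 2.3 µM bortezomib.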

[17] = qHTS of pediatric cancer cell lines to identify multiple opportunities for drug repurposing: Confirmatory screen for NB-EBc1 cells (AID 1347115);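 also: cells exposed to compound for 48 h before the viability read; nearly all actives have a fitted effect of over 45% in size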
Method in brief: as §2

[18] = qHTS of pediatric cancer cell lines to identify multiple opportunities for drug repurposing: Confirmatory screen for SJ-GBM2 cells (AID 1347116); also: nearly all actives have a fitted effect of over 60% in size
Method in brief: as §3

[19] = qHTS of pediatric cancer cell lines to identify multiple opportunities for drug repurposing: Confirmatory screen for BT-37 cells (AID 1347117); also: nearly all actives have a fitted effect of over 55% in size; also: potency is read from the fitted curve at half-maximal effect
Method in brief: as §2

[20] = qHTS of pediatric cancer cell lines to identify multiple opportunities for drug repurposing: Confirmatory screen for TC32 cells (AID 1347118); also: potency is read from the fitted curve at half-maximal effect
Method in brief: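 Measured quantity: luminescence from CellTiter-Glo, reflecting metabolically active TC32 cells following 48 h of compound. Curves came straight from multi-point titrations, with 8 or 11 points in primary and 11 in confirmatory screening.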

Measured: Potency

COc1nccc(-c2c(-c3ccc(F)cc3)ncn2C2CCC(O)CC2)n1 (configuration not stated)
inactive: [1] | [2] | [3] | [4] | [5] | [6] | [7] | [8] | [9]

O=C1CCCC(=O)C1C(=O)c1ccc(C(F)(F)F)cc1[N+](=O)[O-]
inactive: [1] | [2] | [3] | [4] | [5] | [6] | [7] | [8] | [10] | [9]

CNC(=O)c1cc(Oc2ccc(NC(=O)Nc3ccc(Cl)c(C(F)(F)F)c3)c(F)c2)ccn1
inactive: [8]
active: [1] 13.2 µM | [2] 20.9 µM | [3] 12.2 µM | [4] 23.5 µM | [5] 10.9 µM | [6] 16.6 µM | [7] 23.5 µM

Cc1cn([C@@H]2C[C@@H](O)[C@H](CO)O2)c(=O)[nH]c1=O
inactive: [1] | [2] | [3] | [4] | [5] | [6] | [7] | [8] | [10] | [9]

CCC=CC[C@H]1C(=O)CC[C@@H]1CC(=O)OC
inactive: [1] | [2] | [3] | [4] | [5] | [6] | [7] | [8] | [10] | [9]

CN1CCN2c3ncccc3Cc3ccccc3C2C1 (configuration not stated)
inactive: [1] | [2] | [3] | [4] | [5] | [6] | [7] | [8] | [10] | [9]

O=C(O)CCNc1cc(N2CCc3ccccc3CC2)nc(-c2ccccn2)n1
inactive: [2] | [3] | [4] | [5] | [6] | [7] | [10]
active: [1] 11.8 µM

COc1ccnc(CS(=O)c2nc3ccc(OC(F)F)cc3[nH]2)c1OC (configuration not stated)
inactive: [1] | [2] | [3] | [4] | [5] | [6] | [7] | [10] | [9]

O=C(c1ccc(C(=O)N2CCC(N3CCCC3)CC2)c(Nc2ccccc2)c1)N1CCC(N2CCCC2)CC1
inactive: [1] | [2] | [3] | [4] | [5] | [6] | [7]

CC1(C)OC2CC3C4CC(F)C5=CC(=O)C=CC5(C)C4C(O)CC3(C)[C@]2(C(=O)CO)O1 (some centres not stated)
inactive: all assays above

CO[C@H]1/C=C\O[C@@]2(C)Oc3c(C)c(O)c4c(O)c(c(C=NN5CCN(C6CCCC6)CC5)c(O)c4c3C2=O)NC(=O)C(C)=CC=C[C@H](C)[C@H](O)[C@@H](C)[C@@H](O)[C@@H](C)[C@H](OC(C)=O)[C@H]1C
inactive: [15] | [18]
active: [1] 0.0105 µM | [2] 0.001 µM | [3] 0.137 µM | [4] 0.118 µM | [5] 0.193 µM | [6] 0.209 µM | [7] 0.59 µM | [9] 0.148 µM | [11] 23.3 µM | [13] 20.8 µM | [19] 26.1 µM | [20] 20.8 µM

Cc1cc2nc3c(=O)[nH]c(=O)nc-3n(CC(O)C(O)C(O)CO)c2cc1C (configuration not stated)
active: [1] 23.5 µM
inactive: [2] | [3] | [4] | [5] | [6] | [7] | [8] | [10] | [9]

CCOC(=O)[C@@H](N)CCC(=O)N[C@@H](CSCc1ccccc1)C(=O)N[C@@H](C(=O)OCC)c1ccccc1
inactive: [1] | [2] | [3] | [4] | [5] | [6] | [7] | [8] | [10] | [9]

O=C(O)C1=NC(C(=O)O)CC(C=CN2c3cc(O)c(OC4OC(CO)C(O)C(O)C4O)cc3CC2C(=O)O)=C1 (configuration not stated)
inactive: [1] | [2] | [3] | [4] | [5] | [6] | [7] | [8] | [10]

COc1nc(C)cnc1NS(=O)(=O)c1cccnc1-c1ccc(-c2nnco2)cc1
inactive: [1] | [2] | [3] | [4] | [5] | [6] | [7] | [10] | [9]

Cc1cnc(Nc2cccc(CN3CCOCC3)c2)nc1Nc1cccc(S(=O)(=O)NC(C)(C)C)c1
active: [1] 8.33 µM | [2] 1.48 µM | [3] 13.7 µM | [4] 8.33 µM | [5] 3.43 µM | [6] 13.2 µM | [7] 7.43 µM | [10] 8.33 µM | [9] 6.62 µM
